Assay results published in the supplement of paper PMC10849652.
Of roughly 7,900 targets only a part is listed; those with a hit were picked by preference. About 0.6% of all pairs of compound and target were hits.

Columns and labels:
Assay in all cases: log2 fold change, soluble protein after heating vs DMSO (PISA); higher = thermal stabilisation; K562 cells, 10 uM, 30 min; active = over 0.2 and 3.5 SD of the protein, either way, in both replicates (recomputed)
saracatinib = compound: CN1CCN(CCOc2cc(OC3CCOCC3)c3c(Nc4c(Cl)ccc5c4OCO5)ncnc3c2)CC1 [saracatinib]
How it was run: (§1)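 K562 cells at 2×10^6 cells/mL were treated with 10 μM compound for 30 min. Aliquots were heated for 3 min across 48°C-58°C, pooled, and extracted in PBS with 0.5% NP-40 at 4°C; soluble protein was the supernatant after 21,000xg for 90 min. Soluble protein was quantified by TMTpro 16plex LC-MS/MS with channel sums equalised, and reported as log2 fold change in thermal stability against DMSO controls, with values from duplicates.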

sotrastaurin = compound: CN1CCN(c2nc(C3=C(c4c[nH]c5ccccc45)C(=O)NC3=O)c3ccccc3n2)CC1 [sotrastaurin]
How it was run: as §1

alvocidib = compound: CN1CC[C@H](c2c(O)cc(O)c3c(=O)cc(-c4ccccc4Cl)oc23)[C@H](O)C1 [alvocidib]
How it was run: as §1

Tubastatin A = compound: CN1CCc2c(c3ccccc3n2Cc2ccc(C(=O)NO)cc2)C1 [Tubastatin A]
How it was run: as §1

[1] = compound: CNC(=O)C1=CC=CC=C1NC2=NC(=NC=C2Cl)NC3=C(C=C(C=C3)N4CCOCC4)OC
How it was run: as §1

defactinib = compound: CNC(=O)c1ccc(Nc2ncc(C(F)(F)F)c(NCc3nccnc3N(C)S(C)(=O)=O)n2)cc1 [defactinib]
How it was run: as §1

rucaparib = compound: CNCc1ccc(-c2[nH]c3cc(F)cc4c3c2CCNC4=O)cc1 [rucaparib]
How it was run: as §1

[2] = compound: CNc1nc(-c2ccc3c(N)n[nH]c3c2)cc(N2C[C@@H](C(=O)NC3CCCCC3)CC[C@H]2C)n1
How it was run: as §1

encorafenib = compound: COC(=O)N[C@@H](C)CNc1nccc(-c2cn(C(C)C)nc2-c2cc(Cl)cc(NS(C)(=O)=O)c2F)n1 [encorafenib]
How it was run: as §1

[3] = compound: COC(=O)[C@H](CCSC)NC(=O)C1=C(C=C(C=C1)NC[C@H](CS)N)C2=CC=CC=C2
How it was run: as §1

[4] = compound: COC1=CC=C(C=C1)CN2C=CC3=C2C=C(C=C3)C(=O)NO
How it was run: as §1

filanesib = compound: CON(C)C(=O)N1N=C(c2cc(F)ccc2F)S[C@@]1(CCCN)c1ccccc1 [filanesib]
How it was run: as §1

zotarolimus = compound: CO[C@H]1C[C@@H]2CC[C@@H](C)[C@@](O)(O2)C(=O)C(=O)N2CCCC[C@H]2C(=O)O[C@H]([C@H](C)C[C@@H]2CC[C@H](n3cnnn3)[C@H](OC)C2)CC(=O)[C@H](C)/C=C(\C)[C@@H](O)[C@@H](OC)C(=O)[C@H](C)C[C@H](C)/C=C/C=C/C=C/1C [zotarolimus]
How it was run: as §1

idasanutlin = compound: COc1cc(C(=O)O)ccc1NC(=O)[C@@H]1N[C@@H](CC(C)(C)C)[C@](C#N)(c2ccc(Cl)cc2F)[C@H]1c1cccc(Cl)c1F [idasanutlin]
How it was run: as §1

alisertib = compound: COc1cc(Nc2ncc3c(n2)-c2ccc(Cl)cc2C(c2c(F)cccc2OC)=NC3)ccc1C(=O)O [alisertib]
How it was run: as §1

[5] = compound: COc1cc2nc(-c3cc(F)ccc3O)nc(N[C@@H]3CNC[C@H]3C(C)(C)O)c2cc1OC
How it was run: as §1

gefitinib = compound: COc1cc2ncnc(Nc3ccc(F)c(Cl)c3)c2cc1OCCCN1CCOCC1 [gefitinib]
How it was run: as §1

[6] = compound: COc1cccc2cc(-c3nc([C@H]4CC[C@H](C(=O)O)CC4)n4ncnc(N)c34)[nH]c12
How it was run: as §1

lapatinib = compound: CS(=O)(=O)CCNCc1ccc(-c2ccc3ncnc(Nc4ccc(OCc5cccc(F)c5)c(Cl)c4)c3c2)o1 [lapatinib]
How it was run: as §1

pictilisib = compound: CS(=O)(=O)N1CCN(Cc2cc3nc(-c4cccc5[nH]ncc45)nc(N4CCOCC4)c3s2)CC1 [pictilisib]
How it was run: as §1

Measured: log2 fold change

GYG1 (UniProt P46976)
inactive: saracatinib -0.03 | sotrastaurin -0.425 | alvocidib -0.046 | Tubastatin A 0.033 | [1] 0.091 | defactinib -0.042 | rucaparib 0.062 | [2] 0.038 | encorafenib 0.083 | [3] 0.013 | [4] 0.08 | filanesib 0.124 | zotarolimus 0.036 | idasanutlin 0.15 | alisertib -0.133 | [5] -0.163 | gefitinib -0.028 | [6] -0.195 | lapatinib 0.051
active: pictilisib 0.376

IFRD2 isoform 2 (UniProt Q12894)
active: rucaparib -0.549 | [6] 0.508
inactive: saracatinib 0.126 | sotrastaurin 0.31 | alvocidib -0.017 | Tubastatin A -0.272 | [1] 0.022 | defactinib 0.16 | [2] -0.095 | encorafenib -0.031 | [3] 0.026 | [4] -0.073 | filanesib 0.008 | zotarolimus 0.24 | idasanutlin 0 | alisertib -0.278 | [5] -0.219 | gefitinib 0.128 | lapatinib 0.037 | pictilisib 0.336

FDPS (UniProt P14324)
Chain of UniProt P14324 (P14324 whole entry, looked up): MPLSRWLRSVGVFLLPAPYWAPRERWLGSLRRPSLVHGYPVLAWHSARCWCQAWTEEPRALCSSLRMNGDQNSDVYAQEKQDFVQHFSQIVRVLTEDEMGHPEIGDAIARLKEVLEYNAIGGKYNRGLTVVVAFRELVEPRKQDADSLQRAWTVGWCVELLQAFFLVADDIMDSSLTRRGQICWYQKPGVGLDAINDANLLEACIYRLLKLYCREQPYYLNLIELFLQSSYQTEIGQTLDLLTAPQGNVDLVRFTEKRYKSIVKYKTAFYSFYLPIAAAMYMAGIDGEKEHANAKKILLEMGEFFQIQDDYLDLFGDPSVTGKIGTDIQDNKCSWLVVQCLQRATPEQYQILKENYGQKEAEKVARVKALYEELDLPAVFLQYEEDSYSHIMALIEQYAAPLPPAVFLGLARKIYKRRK
inactive: saracatinib -0.151 | sotrastaurin -0.041 | alvocidib -0.057 | Tubastatin A 0.062 | [1] -0.097 | defactinib -0.032 | rucaparib -0.112 | [2] 0.237 | encorafenib 0.137 | [3] -0.118 | [4] 0.048 | filanesib -0.246 | zotarolimus 0.019 | idasanutlin -0.063 | alisertib 0.066 | [5] 0.118 | gefitinib -0.047 | [6] 0.009 | lapatinib -0.018 | pictilisib -0.076

HDDC2 (UniProt Q7Z4H3)
Chain of UniProt Q7Z4H3 (Q7Z4H3 whole entry, looked up): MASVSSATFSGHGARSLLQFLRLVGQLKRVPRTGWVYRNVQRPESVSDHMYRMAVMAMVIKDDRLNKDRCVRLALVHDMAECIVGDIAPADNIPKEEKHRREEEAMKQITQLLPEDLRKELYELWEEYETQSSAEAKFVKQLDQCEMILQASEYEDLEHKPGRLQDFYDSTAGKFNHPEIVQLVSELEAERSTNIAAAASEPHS
inactive: saracatinib 0.045 | sotrastaurin 0.042 | alvocidib -0.049 | Tubastatin A 0.015 | [1] 0.007 | defactinib -0.014 | rucaparib -0.014 | [2] 0.063 | encorafenib 0.014 | [3] -0.013 | [4] -0.098 | filanesib -0.037 | zotarolimus 0.049 | idasanutlin -0.068 | alisertib 0.04 | [5] -0.05 | gefitinib -0.022 | [6] 0.068 | lapatinib 0.037 | pictilisib 0.064

HTATIP2 isoform 3 (UniProt Q9BUP3)
inactive: saracatinib -0.016 | sotrastaurin 0.023 | alvocidib -0.113 | Tubastatin A -0.009 | [1] -0.001 | defactinib -0.065 | rucaparib 0.023 | [2] 0.022 | encorafenib 0.01 | [3] -0.016 | [4] -0.003 | filanesib -0.091 | idasanutlin -0.031 | alisertib -0.029 | [5] -0.131 | gefitinib 0.066 | [6] 0.054 | lapatinib -0.015 | pictilisib 0.137
active: zotarolimus 0.364

FBXO42 (UniProt Q6P3S6)
inactive: saracatinib -0.032 | sotrastaurin 0.051 | alvocidib -0.107 | Tubastatin A 0 | [1] -0.067 | defactinib -0.165 | rucaparib -0.073 | [2] 0.139 | encorafenib 0.03 | [3] 0.012 | [4] -0.037 | filanesib 0.011 | zotarolimus 0.025 | idasanutlin 0.009 | alisertib 0.047 | [5] -0.054 | gefitinib 0.036 | [6] 0.07 | lapatinib 0.063 | pictilisib -0.088

GBF1 (UniProt Q92538)
Chain of UniProt Q92538 (Q92538 whole entry, looked up): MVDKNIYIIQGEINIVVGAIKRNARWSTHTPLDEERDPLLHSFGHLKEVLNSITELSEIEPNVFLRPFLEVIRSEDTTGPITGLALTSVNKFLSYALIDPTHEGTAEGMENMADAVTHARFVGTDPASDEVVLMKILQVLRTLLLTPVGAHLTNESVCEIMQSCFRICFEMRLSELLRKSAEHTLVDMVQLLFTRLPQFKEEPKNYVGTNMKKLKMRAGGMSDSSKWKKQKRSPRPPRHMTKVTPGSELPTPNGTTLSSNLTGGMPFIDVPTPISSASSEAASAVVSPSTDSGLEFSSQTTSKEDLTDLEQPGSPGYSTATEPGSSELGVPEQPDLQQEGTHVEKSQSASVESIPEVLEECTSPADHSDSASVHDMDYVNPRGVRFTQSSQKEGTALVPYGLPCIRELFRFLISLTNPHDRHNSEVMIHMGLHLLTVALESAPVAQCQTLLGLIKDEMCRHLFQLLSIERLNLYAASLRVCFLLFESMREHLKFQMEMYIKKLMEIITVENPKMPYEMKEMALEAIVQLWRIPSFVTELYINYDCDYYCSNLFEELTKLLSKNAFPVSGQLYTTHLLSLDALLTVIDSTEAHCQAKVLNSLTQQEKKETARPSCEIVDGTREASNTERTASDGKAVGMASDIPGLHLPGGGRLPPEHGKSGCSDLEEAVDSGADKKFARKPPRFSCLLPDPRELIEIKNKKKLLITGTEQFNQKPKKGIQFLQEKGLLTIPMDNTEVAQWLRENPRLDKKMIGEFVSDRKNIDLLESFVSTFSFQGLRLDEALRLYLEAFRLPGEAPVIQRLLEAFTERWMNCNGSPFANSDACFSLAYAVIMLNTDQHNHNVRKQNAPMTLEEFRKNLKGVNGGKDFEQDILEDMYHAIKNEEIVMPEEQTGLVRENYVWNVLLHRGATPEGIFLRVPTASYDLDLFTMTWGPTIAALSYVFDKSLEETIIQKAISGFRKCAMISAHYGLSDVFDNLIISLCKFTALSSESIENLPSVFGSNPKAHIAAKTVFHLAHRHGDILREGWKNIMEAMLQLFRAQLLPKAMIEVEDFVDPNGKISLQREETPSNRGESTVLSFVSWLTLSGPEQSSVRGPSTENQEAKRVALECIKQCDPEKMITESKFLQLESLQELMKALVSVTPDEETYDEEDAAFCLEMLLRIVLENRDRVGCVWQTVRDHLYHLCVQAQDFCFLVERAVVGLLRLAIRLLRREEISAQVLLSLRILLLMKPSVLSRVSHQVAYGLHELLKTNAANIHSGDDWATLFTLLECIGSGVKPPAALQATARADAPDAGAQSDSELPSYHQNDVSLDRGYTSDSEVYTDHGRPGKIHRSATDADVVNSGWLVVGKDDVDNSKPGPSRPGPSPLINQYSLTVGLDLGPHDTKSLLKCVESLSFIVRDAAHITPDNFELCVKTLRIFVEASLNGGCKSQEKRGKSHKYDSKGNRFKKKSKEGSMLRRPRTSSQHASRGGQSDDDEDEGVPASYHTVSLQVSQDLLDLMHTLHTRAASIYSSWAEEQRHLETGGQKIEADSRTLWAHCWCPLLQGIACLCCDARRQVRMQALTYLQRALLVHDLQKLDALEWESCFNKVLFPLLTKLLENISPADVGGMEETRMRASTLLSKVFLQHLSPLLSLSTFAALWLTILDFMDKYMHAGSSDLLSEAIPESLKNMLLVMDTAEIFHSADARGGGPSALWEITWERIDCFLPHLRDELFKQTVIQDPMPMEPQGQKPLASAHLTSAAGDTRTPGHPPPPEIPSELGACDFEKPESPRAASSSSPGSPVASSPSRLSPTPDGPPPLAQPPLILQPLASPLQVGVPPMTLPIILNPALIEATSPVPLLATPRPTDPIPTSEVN
inactive: saracatinib -0.055 | sotrastaurin -0.103 | alvocidib -0.023 | Tubastatin A 0.034 | [1] -0.024 | defactinib -0.031 | rucaparib 0.044 | [2] 0.059 | encorafenib 0.104 | [3] -0.015 | [4] -0.005 | filanesib 0.038 | zotarolimus 0.008 | idasanutlin -0.037 | alisertib -0.013 | [5] 0.025 | gefitinib -0.012 | [6] -0.054 | lapatinib -0.036 | pictilisib -0.036

FERMT3 (UniProt Q86UX7)
inactive: saracatinib 0.019 | sotrastaurin -0.016 | alvocidib -0.055 | Tubastatin A -0.003 | [1] 0.008 | defactinib -0.069 | rucaparib -0.003 | [2] 0.036 | encorafenib 0.063 | [3] -0.03 | [4] 0.046 | filanesib -0.037 | zotarolimus 0.033 | idasanutlin -0.068 | alisertib -0.104 | [5] 0 | gefitinib -0.007 | [6] 0.001 | lapatinib -0.006 | pictilisib 0.009

GLYR1 (UniProt Q49A26)
Chain of UniProt Q49A26 (Q49A26 whole entry, looked up): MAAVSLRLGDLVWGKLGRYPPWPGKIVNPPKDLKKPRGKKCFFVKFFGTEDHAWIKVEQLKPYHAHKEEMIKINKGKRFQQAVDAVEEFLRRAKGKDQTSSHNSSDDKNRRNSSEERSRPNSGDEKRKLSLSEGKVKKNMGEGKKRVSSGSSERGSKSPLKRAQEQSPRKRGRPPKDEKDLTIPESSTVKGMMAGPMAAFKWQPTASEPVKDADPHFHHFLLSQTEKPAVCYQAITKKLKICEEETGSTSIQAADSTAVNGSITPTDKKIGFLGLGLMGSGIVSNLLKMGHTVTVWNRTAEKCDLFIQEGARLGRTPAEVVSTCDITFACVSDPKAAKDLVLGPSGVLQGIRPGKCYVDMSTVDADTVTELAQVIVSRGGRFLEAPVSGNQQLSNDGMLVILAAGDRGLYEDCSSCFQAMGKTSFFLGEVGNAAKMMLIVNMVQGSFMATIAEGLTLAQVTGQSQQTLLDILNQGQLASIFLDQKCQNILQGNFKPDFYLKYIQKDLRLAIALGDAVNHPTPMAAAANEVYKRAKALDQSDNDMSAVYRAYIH
inactive: saracatinib 0.007 | sotrastaurin 0.028 | alvocidib 0.14 | Tubastatin A -0.077 | [1] 0.021 | defactinib -0.029 | rucaparib 0.211 | [2] 0.04 | encorafenib -0.044 | [3] -0.033 | [4] -0.024 | filanesib 0.125 | zotarolimus -0.04 | idasanutlin 0 | alisertib 0.071 | [5] -0.092 | gefitinib 0.113 | [6] -0.07 | lapatinib 0.169 | pictilisib -0.228

GPAT4 (UniProt Q86UL3)
inactive: saracatinib 0.042 | sotrastaurin 0.046 | alvocidib -0.046 | Tubastatin A -0.039 | [1] 0.04 | defactinib -0.017 | rucaparib 0.055 | [2] -0.069 | encorafenib -0.021 | [3] 0.031 | [4] -0.034 | filanesib -0.024 | zotarolimus 0.055 | idasanutlin -0.093 | alisertib 0.01 | [5] 0.188 | gefitinib 0.006 | [6] -0.046 | lapatinib -0.031 | pictilisib 0.036

GALNT2 (UniProt Q10471)
Chain of UniProt Q10471 (Q10471 whole entry, looked up): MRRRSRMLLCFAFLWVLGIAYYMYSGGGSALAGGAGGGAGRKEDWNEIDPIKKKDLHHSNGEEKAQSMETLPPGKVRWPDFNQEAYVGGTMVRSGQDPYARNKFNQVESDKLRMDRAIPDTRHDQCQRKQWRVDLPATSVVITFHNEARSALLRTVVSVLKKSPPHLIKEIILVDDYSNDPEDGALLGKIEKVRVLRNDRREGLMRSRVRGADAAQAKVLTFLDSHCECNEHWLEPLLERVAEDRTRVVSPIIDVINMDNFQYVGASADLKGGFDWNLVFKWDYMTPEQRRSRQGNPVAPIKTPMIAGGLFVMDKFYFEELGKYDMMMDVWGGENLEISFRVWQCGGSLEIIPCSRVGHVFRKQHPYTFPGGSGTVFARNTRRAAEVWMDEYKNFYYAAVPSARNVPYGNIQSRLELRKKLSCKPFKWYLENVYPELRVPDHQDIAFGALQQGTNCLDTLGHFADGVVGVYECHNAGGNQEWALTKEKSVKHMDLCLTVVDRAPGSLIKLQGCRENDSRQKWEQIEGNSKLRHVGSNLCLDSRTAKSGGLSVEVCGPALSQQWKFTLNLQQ
inactive: saracatinib -0.025 | sotrastaurin 0.005 | alvocidib -0.012 | Tubastatin A 0.013 | [1] 0.004 | defactinib 0.023 | rucaparib -0.046 | [2] -0.015 | encorafenib 0.036 | [3] -0.017 | [4] 0.018 | filanesib -0.025 | zotarolimus 0.043 | idasanutlin -0.065 | alisertib -0.03 | [5] -0.042 | gefitinib 0.059 | [6] -0.012 | lapatinib 0.036 | pictilisib -0.01

FBXO3 (UniProt Q9UK99)
Chain of UniProt Q9UK99 (Q9UK99 whole entry, looked up): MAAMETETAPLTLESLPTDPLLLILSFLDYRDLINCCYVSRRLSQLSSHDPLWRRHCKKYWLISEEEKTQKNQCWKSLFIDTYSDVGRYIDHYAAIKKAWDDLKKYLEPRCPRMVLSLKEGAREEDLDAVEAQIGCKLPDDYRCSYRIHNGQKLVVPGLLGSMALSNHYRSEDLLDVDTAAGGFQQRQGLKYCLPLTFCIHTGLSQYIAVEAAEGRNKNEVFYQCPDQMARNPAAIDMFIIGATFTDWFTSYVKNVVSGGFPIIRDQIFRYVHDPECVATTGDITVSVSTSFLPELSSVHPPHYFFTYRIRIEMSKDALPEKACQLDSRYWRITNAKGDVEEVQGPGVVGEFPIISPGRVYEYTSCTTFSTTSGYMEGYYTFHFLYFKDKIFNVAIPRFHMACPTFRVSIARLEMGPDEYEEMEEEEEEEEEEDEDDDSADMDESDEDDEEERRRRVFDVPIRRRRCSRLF
inactive: saracatinib 0.029 | sotrastaurin 0.049 | alvocidib -0.048 | Tubastatin A 0.157 | [1] -0.051 | defactinib 0.072 | rucaparib 0.016 | [2] -0.076 | encorafenib 0.018 | [3] -0.005 | [4] 0.011 | filanesib -0.053 | zotarolimus -0.022 | idasanutlin 0.032 | alisertib -0.071 | [5] -0.013 | gefitinib 0.011 | [6] 0.025 | lapatinib 0.028 | pictilisib -0.023

GALNT4 (UniProt Q8N4A0)
Chain of UniProt Q8N4A0 (Q8N4A0 whole entry, looked up): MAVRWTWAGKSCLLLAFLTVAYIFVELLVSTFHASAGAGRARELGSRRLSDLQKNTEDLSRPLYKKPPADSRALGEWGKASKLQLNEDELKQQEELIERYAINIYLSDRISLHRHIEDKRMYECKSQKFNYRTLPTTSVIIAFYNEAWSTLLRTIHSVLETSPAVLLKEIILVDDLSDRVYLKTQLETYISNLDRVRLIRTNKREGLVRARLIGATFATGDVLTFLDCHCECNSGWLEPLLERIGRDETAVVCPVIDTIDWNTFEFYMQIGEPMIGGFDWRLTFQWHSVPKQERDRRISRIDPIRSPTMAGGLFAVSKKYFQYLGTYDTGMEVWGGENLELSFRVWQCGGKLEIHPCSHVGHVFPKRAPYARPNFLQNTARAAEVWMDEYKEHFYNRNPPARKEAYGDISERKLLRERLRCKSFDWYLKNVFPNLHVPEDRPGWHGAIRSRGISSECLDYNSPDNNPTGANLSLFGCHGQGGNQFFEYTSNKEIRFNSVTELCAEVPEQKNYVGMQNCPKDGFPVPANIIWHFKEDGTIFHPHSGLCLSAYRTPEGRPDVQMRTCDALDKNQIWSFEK
inactive: saracatinib -0.088 | sotrastaurin -0.029 | alvocidib -0.033 | Tubastatin A 0.046 | [1] -0.063 | defactinib 0.016 | rucaparib -0.079 | [2] -0.138 | encorafenib 0.04 | [3] -0.013 | [4] -0.029 | filanesib 0.066 | zotarolimus -0.017 | idasanutlin -0.099 | alisertib -0.015 | [5] 0.011 | gefitinib 0.025 | [6] 0.025 | lapatinib -0.028 | pictilisib 0.172

HIST2H3A (UniProt Q71DI3)
inactive: saracatinib -0.196 | sotrastaurin 0.063 | alvocidib 0.165 | Tubastatin A 0.17 | [1] -0.166 | defactinib 0.339 | rucaparib 0.306 | [2] 0.185 | encorafenib -0.063 | [3] 0.093 | [4] 0.037 | filanesib 0.268 | zotarolimus -0.167 | idasanutlin 0.508 | alisertib 0.001 | [5] -0.106 | gefitinib 0.061 | [6] -0.367 | lapatinib 0.065 | pictilisib -0.021

GCC2 (UniProt Q8IWJ2)
inactive: saracatinib -0.051 | sotrastaurin -0.077 | alvocidib 0.117 | Tubastatin A 0.053 | [1] 0.061 | defactinib 0.026 | rucaparib 0.175 | [2] 0.031 | encorafenib 0.136 | [3] -0.049 | [4] -0.037 | filanesib 0.137 | zotarolimus 0.074 | idasanutlin 0.065 | alisertib -0.046 | [5] -0.037 | gefitinib 0.024 | [6] -0.11 | lapatinib 0.056 | pictilisib 0.014

IDI1 isoform 2 (UniProt Q13907)
Chain of UniProt Q13907 (Q13907 whole entry, looked up): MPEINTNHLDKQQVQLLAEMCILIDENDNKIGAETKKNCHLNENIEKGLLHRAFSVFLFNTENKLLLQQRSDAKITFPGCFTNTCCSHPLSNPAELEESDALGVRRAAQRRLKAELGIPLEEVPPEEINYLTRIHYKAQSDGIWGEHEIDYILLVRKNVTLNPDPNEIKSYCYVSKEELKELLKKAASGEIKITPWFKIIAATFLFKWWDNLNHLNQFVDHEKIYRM
inactive: saracatinib 0.01 | sotrastaurin 0.065 | alvocidib -0.017 | Tubastatin A -0.174 | [1] -0.002 | defactinib -0.006 | rucaparib -0.124 | [2] 0.002 | encorafenib -0.001 | [3] 0.044 | filanesib 0.026 | zotarolimus 0.033 | idasanutlin -0.006 | alisertib -0.003 | [5] 0.007 | gefitinib 0.024 | [6] 0.039 | lapatinib -0.014 | pictilisib 0.089
active: [4] -0.314
